Read-out in one test: CD69, CD69 (gene 969)
The experiment in a line: BSK_SAg_CD69: BioMAP Diversity Plus: SAg Assay for CD69 Biomarker Activity (AID 2283089).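 As to AC50: cell surface CD69 protein quantified by ELISA with fluorescence detection.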 To be noted: primary human HUVEC with PBMC; actives raise or lower the signal. The gist of the method: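 Endothelial/PBMC co-culture; chemical added; 24 h incubation; CD69 ELISA with fluorescence detection; bidirectional fit vs DMSO.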

Read-out in test [1]: Monocyte Chemoattractant Protein-1 (MCP1), CCL2 (gene 6347)
The experiment in a line: BSK_SAg_MCP1: BioMAP Diversity Plus: SAg Assay for Monocyte Chemoattractant Protein-1 (MCP1) Biomarker Activity (AID 2283090). To be noted: primary human HUVEC with PBMC; actives raise or lower the signal. The gist of the method: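 Values derive from bidirectional fitting of ELISA-measured MCP1 against DMSO controls. Readings were taken 24 h after dosing human vascular endothelial cells co-cultured with peripheral blood mononuclear cells under superantigen stimulation.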

Read-out in test [2]: E-selectin (Homo sapiens) (UniProt P16581)
The experiment in a line: BSK_SAg_Eselectin: BioMAP Diversity Plus: SAg Assay for Eselectin Biomarker Activity (AID 2283091). To be noted: primary human HUVEC with PBMC; actives raise or lower the signal. An outline of the steps: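 Primary human endothelial cells and peripheral blood mononuclear cells were co-cultured and exposed to chemical for 24 hours. E-selectin levels were then quantified by ELISA, with bidirectional curve fitting normalised to DMSO controls.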

Read-out in test [3]: Monokine induced gamma interferon (MIG), CXCL9 (gene 4283)
The experiment in a line: BSK_SAg_MIG: BioMAP Diversity Plus: SAg Assay for Monokine induced gamma interferon (MIG) Biomarker Activity (AID 2283092). To be noted: primary human HUVEC with PBMC; actives raise or lower the signal. The gist of the method: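 Measures CXCL9 protein by ELISA in a human vascular primary-cell co-culture (umbilical vein endothelium with PBMC) 24 h after chemical addition. Activity is scored up or down from the DMSO control.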

Test [4] can be described thus: BSK_SAg_PBMCCytotoxicity: PBMC Cytotoxicity Assessment in the BioMAP Diversity Plus: SAg Assay (AID 2283093).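 Also: PBMC viability measured as Alamar Blue reduction fluorescence at 546/580 nm; fitted both ways against DMSO so a hit may be loss or gain of signal.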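 As to AC50: PBMC superantigen activated with SEB plus TSST-1 one hour after compound addition.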 To be noted: primary human HUVEC with PBMC. An outline of the steps: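 Alamar Blue reduction (6 h, 546/580 nm) reports PBMC cytotoxicity after 90 h superantigen activation (SEB, TSST-1; 20 ng/mL final each) with 1 h compound pre-treatment. Gain or loss of signal fitted versus DMSO.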

Test [5] is described as follows: BSK_SAg_Proliferation: Cell Proliferation Assessment in the BioMAP Diversity Plus: SAg Assay (AID 2283095).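 Also: relative cell number as total protein by SRB absorbance in sub-confluent culture.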 To be noted: primary human HUVEC with PBMC. An outline of the steps:
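Absorbance of sulforhodamine B at 560 nm reports total protein in a human vascular endothelial/PBMC co-culture after 96 h chemical exposure. Gain or loss of signal is fitted in both directions against DMSO.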

Test [6] in a line: BSK_SAg_SRB: Viability Assessment in the BioMAP Diversity Plus: SAg Assay (AID 2283096).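 Also: cells read one day after compound addition; hits may be either gain or loss of signal compared with DMSO.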 To be noted: primary human HUVEC with PBMC. The gist of the method:
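This overt-cytotoxicity endpoint quantifies protein in human endothelial/PBMC co-cultures at 24 h using SRB absorbance (560 nm) after trichloroacetic acid fixation. Values reflect signal change from the DMSO negative control, fitted bidirectionally.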

Test [7] concerns the target human CYP2C9, CYP2C9 (gene 1559) (UniProt P11712). The experiment in a line: NVS_ADME_hCYP2C9: NovaScreen (NVS) CYP450-related Enzyme Activity (ADME) Assay for human CYP2C9 (AID 2283108; active = hit-call score of the fitted dose curve at least 0.9, where 1 is the maximum). The gist of the method: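 Cell-free assay of recombinant human CYP2C9 produced in Sf9 cells, with enzyme activity read by fluorescence intensity 0.75 h after compound addition. Loss of signal versus an acetonitrile negative control indicates inhibition. Primary screen used 10 uM in duplicate; actives were retested in concentration series.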

Test [8] addresses Cytochrome P450 2C19 (Homo sapiens) (UniProt P33261). The experiment in a line: NVS_ADME_hCYP2C19: NovaScreen (NVS) CYP450-related Enzyme Activity (ADME) Assay for human CYP2C19 (AID 2283113; active = hit-call score of the fitted dose curve at least 0.9, where 1 is the maximum;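 also: potency for inhibition seen as loss of fluorescent signal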). An outline of the steps: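 Chemicals first screened in duplicate at 10 uM against recombinant human enzyme produced in insect cells; confirmed actives then run as concentration series. Fluorogenic substrate turnover read by fluorescence after 1 h, normalised to acetonitrile.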

Test [9] has as its target human CYP19A1, CYP19A1 (gene 1588) (UniProt P11511). The experiment in a line: NVS_ADME_hCYP19A1: NovaScreen (NVS) CYP450-related Enzyme Activity (ADME) Assay for human CYP19A1 (AID 2283098; active = hit-call score of the fitted dose curve at least 0.9, where 1 is the maximum;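 also: potency for inhibitors seen as loss of fluorescent enzyme signal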). The gist of the method: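 Compounds were first screened at 10 uM in duplicate against purified enzyme, with a fluorogenic substrate and fluorescence intensity detection after 0.5 h. Inhibition appears as reduced signal against acetonitrile control.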

In test [10] the target is human CYP1A1, CYP1A1 (gene 1543) (UniProt P04798). The experiment in a line: NVS_ADME_hCYP1A1: NovaScreen (NVS) CYP450-related Enzyme Activity (ADME) Assay for human CYP1A1 (AID 2283100; active = hit-call score of the fitted dose curve at least 0.9, where 1 is the maximum). An outline of the steps: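 Compounds first went through duplicate single-concentration testing at 10 uM against purified CYP1A1. Those passing a threshold such as 30% inhibition entered singleton dose-response, highest concentration 20 uM. Signal was fluorescence measured after 1 hour.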
human CYP1A1, CYP1A1 (gene 1543), sequence (P04798 whole entry, looked up): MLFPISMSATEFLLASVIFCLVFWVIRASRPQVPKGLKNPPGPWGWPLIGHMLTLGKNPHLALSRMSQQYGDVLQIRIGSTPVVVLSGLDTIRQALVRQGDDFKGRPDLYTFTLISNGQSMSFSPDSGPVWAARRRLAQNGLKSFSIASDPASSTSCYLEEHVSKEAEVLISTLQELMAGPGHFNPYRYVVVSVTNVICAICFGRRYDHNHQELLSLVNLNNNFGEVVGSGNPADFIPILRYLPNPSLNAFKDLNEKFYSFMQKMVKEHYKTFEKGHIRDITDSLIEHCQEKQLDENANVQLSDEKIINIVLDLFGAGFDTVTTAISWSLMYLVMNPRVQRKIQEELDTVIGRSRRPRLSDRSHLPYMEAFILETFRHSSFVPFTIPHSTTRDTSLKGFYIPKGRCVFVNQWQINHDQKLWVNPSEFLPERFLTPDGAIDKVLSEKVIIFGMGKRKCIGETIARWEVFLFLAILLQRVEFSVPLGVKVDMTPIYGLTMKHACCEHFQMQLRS

Test [11] has as its target Cytochrome P450 2C18 (Homo sapiens) (UniProt P33260). The experiment in a line: NVS_ADME_hCYP2C18: NovaScreen (NVS) CYP450-related Enzyme Activity (ADME) Assay for human CYP2C18 (AID 2283103). The gist of the method: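 Enzyme activity measured by fluorescence 0.5 h after compound addition, using recombinant CYP2C18 and a specific substrate. Actives from duplicate 10 uM screening were retested in concentration series (top 20 uM); acetonitrile served as negative baseline.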

The target of test [12] is Cytochrome P450 3A4 (Homo sapiens) (UniProt P08684). The experiment in a line: NVS_ADME_hCYP3A4: NovaScreen (NVS) CYP450-related Enzyme Activity (ADME) Assay for human CYP3A4 (AID 2283110; active = hit-call score of the fitted dose curve at least 0.9, where 1 is the maximum). The gist of the method: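 Activity is derived from decreased fluorescence intensity relative to acetonitrile, measured 0.33 hour after dosing insect-cell-expressed CYP3A4 in a cell-free format. Screening used 10 uM in duplicate before concentration-response follow-up.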
Cytochrome P450 3A4 (Homo sapiens), sequence (P08684 whole entry, looked up): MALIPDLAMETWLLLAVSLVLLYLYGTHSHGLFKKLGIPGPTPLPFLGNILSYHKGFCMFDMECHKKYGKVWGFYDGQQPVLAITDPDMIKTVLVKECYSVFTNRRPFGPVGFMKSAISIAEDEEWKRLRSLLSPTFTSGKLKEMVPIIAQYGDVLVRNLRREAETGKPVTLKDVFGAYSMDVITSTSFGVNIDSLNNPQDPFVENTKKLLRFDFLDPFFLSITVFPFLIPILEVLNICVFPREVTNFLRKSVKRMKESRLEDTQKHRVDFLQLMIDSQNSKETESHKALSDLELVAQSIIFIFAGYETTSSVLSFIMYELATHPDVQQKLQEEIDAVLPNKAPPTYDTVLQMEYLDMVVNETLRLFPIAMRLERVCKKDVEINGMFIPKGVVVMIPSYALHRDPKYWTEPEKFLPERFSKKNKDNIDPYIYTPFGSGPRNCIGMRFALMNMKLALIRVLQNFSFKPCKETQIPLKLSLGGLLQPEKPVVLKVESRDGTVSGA

Molecules are shown by their SMILES. Where “and” joins values, the source holds several entries; their conditions need not be identical. Equal values may be shown once. Results filed as inconclusive are left out. Calls of active or inactive are those of the source. The calls were made as follows, unless noted: active = hit-call score of the fitted dose curve at least 0.9, where 1 is the maximum; inactive = score below 0.9.

human CYP2C9, CYP2C9 (gene 1559), sequence (P11712 whole entry, looked up): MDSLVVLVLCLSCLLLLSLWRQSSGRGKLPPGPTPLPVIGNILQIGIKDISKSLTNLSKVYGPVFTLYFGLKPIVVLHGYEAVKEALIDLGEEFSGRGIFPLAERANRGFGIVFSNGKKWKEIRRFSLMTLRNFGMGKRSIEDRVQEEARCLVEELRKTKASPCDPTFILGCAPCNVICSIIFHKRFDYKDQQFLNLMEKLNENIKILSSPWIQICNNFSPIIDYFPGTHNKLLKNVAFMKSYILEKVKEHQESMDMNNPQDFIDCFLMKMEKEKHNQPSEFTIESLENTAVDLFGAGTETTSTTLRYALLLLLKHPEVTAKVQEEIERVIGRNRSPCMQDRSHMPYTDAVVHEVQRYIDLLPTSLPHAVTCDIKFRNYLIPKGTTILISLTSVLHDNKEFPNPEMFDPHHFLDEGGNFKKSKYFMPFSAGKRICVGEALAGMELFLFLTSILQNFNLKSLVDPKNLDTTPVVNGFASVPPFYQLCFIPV
E-selectin (Homo sapiens), sequence (P16581 whole entry, looked up): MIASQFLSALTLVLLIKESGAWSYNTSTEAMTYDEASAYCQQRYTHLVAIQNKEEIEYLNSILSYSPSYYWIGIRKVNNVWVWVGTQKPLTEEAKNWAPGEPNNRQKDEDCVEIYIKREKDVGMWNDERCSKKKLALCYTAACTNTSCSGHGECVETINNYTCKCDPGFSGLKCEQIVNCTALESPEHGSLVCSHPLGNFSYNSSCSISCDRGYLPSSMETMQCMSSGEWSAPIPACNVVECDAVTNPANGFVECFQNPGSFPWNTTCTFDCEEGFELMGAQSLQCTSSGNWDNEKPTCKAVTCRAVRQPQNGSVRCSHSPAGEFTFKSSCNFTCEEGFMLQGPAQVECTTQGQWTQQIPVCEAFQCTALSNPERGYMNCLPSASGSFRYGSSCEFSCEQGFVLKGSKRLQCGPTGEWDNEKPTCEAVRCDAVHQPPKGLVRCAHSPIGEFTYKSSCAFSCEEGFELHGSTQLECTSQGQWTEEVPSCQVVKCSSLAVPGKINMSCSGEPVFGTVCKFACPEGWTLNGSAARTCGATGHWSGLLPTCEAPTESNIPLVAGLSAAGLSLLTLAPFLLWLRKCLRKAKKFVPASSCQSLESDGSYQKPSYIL
Cytochrome P450 2C18 (Homo sapiens), sequence (P33260 whole entry, looked up): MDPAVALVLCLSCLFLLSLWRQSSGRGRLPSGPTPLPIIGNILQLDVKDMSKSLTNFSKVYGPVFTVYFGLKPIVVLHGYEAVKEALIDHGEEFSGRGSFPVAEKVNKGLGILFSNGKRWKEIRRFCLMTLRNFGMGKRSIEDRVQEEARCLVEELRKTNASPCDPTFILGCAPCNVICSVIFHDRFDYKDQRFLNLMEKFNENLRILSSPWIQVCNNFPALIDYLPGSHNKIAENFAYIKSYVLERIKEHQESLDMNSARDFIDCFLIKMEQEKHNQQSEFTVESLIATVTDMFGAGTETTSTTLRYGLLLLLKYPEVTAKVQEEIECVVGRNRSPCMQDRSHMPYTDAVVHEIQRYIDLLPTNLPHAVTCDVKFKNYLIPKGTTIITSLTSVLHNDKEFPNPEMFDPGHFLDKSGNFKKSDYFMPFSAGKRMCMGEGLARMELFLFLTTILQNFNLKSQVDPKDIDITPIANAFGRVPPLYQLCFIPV
human CYP19A1, CYP19A1 (gene 1588), sequence (P11511 whole entry, looked up): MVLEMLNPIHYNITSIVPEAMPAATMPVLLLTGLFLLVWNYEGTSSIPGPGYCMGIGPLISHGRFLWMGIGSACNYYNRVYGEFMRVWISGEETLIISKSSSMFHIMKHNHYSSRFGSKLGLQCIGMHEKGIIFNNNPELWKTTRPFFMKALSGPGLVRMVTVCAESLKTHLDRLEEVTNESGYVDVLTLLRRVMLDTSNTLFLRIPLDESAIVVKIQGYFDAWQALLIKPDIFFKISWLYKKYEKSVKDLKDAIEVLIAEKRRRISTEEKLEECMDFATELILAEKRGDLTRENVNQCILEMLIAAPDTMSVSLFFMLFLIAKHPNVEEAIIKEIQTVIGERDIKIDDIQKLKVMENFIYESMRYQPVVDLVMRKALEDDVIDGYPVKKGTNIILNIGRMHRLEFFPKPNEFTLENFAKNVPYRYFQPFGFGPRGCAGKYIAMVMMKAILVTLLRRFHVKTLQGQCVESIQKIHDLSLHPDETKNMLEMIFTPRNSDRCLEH

`CCOc1nc(F)cc2nc(S(=O)(=O)Nc3c(Cl)cccc3Cl)nn12`: the outcome in the test with CD69, CD69 (gene 969) is “inactive”; in test [1], “inactive”; in test [2] it was “inactive”; in test [3] it was “inactive”; in test [4], “inactive”; in test [5] it was “inactive”. Moreover, the result in test [6] was inactive.

Consider `CCCC(=NOCC)C1=C(O)CC(CC(C)SCC)CC1=O` (stereo unspecified), for which the outcome in the test with CD69, CD69 (gene 969) is “inactive”; in [1], “inactive”; in test [2], “inactive”; in [3], “inactive”; in test [4], “inactive”; in [5], “inactive”. In addition, the result in test [6] was inactive.

In the case of `CC1(C)C(C(=O)OC(C#N)c2cccc(Oc3ccccc3)c2)C1(C)C` (stereo unspecified), the AC50 (usually the concentration at which the activity in the assay is half-maximal) is 12.2 µM (active) in the test with CD69, CD69 (gene 969); 13.1 µM (active) in test [2]; 15.3 µM (active) in [5]; 7.56 µM (active) in test [6]; 13.8 µM (active) in test [8]. Further, the result in test [1], in test [3], in test [4] and in test [7] was inactive.

Take `Nc1c(Cl)c(Cl)nc(C(=O)O)c1Cl`: the outcome in the test with CD69, CD69 (gene 969) was “inactive”; in test [1], “inactive”; in test [2] it was “inactive”; in test [3], “inactive”; in test [4], “inactive”; in [5], “inactive”. Besides, the outcome in test [6] was inactive.

Take `CC(C)N1C(=O)c2ccccc2NS1(=O)=O`: the outcome with CD69, CD69 (gene 969) is “inactive”; in test [1], “inactive”; in [2] it was “inactive”; in test [3] it was “inactive”; in test [4], “inactive”; in test [5], “inactive”. Moreover, the result in test [6] was inactive.

Turning to `COc1cc(OC)nc(NC(=O)NS(=O)(=O)c2ncccc2OCC(F)(F)F)n1`, the outcome in the test with CD69, CD69 (gene 969) is “inactive”; in [1] it was “inactive”; in test [2], “inactive”; in [3], “inactive”; in [4] it was “inactive”; in test [5], “inactive”. In addition, the result in [6] was inactive.

In the case of `CC(C)(C)C(=O)C(Oc1ccc(Cl)cc1)n1cncn1` (stereo unspecified), the outcome with CD69, CD69 (gene 969) is “inactive”; in test [1], “inactive”; in [2], “inactive”; in test [3], “inactive”; in test [4], “inactive”; in test [5], “inactive”. Moreover, the result in test [6] was inactive. Besides, the half-maximal activity concentration (AC50) in test [9] is 2.38 µM (active); in [10], 1.62 µM (active); in test [11] it was 8.28 µM (active); in test [7] it was 6.98 µM (active) and 4.65 µM (active); in test [12], 5.81 µM (active); in test [8] it was 1.32 µM (active).

Turning to `CC1(C)CCC(=Cc2ccc(Cl)cc2)C1(O)Cn1cncn1` (stereo unspecified), the outcome with CD69, CD69 (gene 969) is “inactive”; in test [1], “inactive”; in test [2] it was “inactive”; in test [3], “inactive”; in [4] it was “inactive”; in [5] it was “inactive”. Further, the result in test [6] was inactive. Moreover, the AC50 in test [10] is 0.908 µM (active); in test [11], 2.03 µM (active); in test [7], 289 nM (active); in test [8], 0.252 µM (active).

As to `COC(=O)NC(=S)Nc1ccccc1NC(=S)NC(=O)OC`, the outcome with CD69, CD69 (gene 969) is “inactive”; in test [1], “inactive”; in test [3] it was “inactive”; in test [6], “inactive”. Also, the AC50 in test [2] was 15.1 µM (active); in test [4] it was 14 µM (active); in [5] it was 19.2 µM (active); in test [8], 10 µM (active).

For the origin of these results see PubChem BioAssay (EPA / NIEHS).
